Four compounds from the supplement of paper PMC6522484 can be followed below.

Experiment [1] deals with DLD1. Kind of experiment: cell viability (CellTiter-Glo) relative to plate median (fraction of plate median); higher = more viable cells. Conditions: 5 µM; treatment time 24 h; reporter: 7TFP. The gist of the method: (§1)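 Stable lentiviral TCF/Wnt firefly luciferase reporters (7TFP or TCF4/Wnt) were present in the colorectal cancer cell lines used. These cells received library compounds at a final 5 µM for 24 h, and parallel plates were read for firefly luciferase or CellTiterGlo luminescence. Each well was normalised to the plate median, and the value reported is the mean of two independent replicates.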
In general terms: In ATP-based viability assays light output follows the ATP content of the culture.

In a further experiment the test system is HCT116. Described as above. Conditions: 5 µM; treatment time 24 h; reporter: TCF4/Wnt. The gist of the method: as §1
Experiment [2] relates to SW480. The description is as above. To be noted: 5 µM; treatment time 24 h; reporter: 7TFP. In a few lines:
as §1

Experiment [3] deals with DLD1. Put plainly: TCF/Wnt firefly luciferase reporter signal relative to plate median (fraction of plate median); higher = higher Wnt reporter signal. Conditions: 5 µM; treatment time 24 h; reporter: 7TFP. In a few lines:
as §1
On the technique in general: A reporter such as luciferase makes a cellular process visible.

In experiment [4] the test system is SW480. Described as above. Conditions: 5 µM; treatment time 24 h; reporter: 7TFP. The gist of the method: as §1

± gives the standard deviation of the averaged measurements.

As for `N=C(N)N/N=C/c1c(Cl)cccc1Cl`, the cell viability with DLD1 [1] is 0.976 ± 0.028; with HCT116, 1.02 ± 0.042; in the experiment on SW480 [2], 1.02 ± 0.014. Moreover, the “TCF/Wnt firefly luciferase reporter signal” value in the experiment with DLD1 [3] was 1.02 ± 0.021; in the experiment on SW480 [4], 1.05 ± 0.064.

`CC(=O)/N=c1/sc(S(N)(=O)=O)nn1C`: the cell viability was determined as 0.987 ± 0.047 in the experiment with DLD1 [1], 0.909 ± 0.13 in the experiment on HCT116 and 1.01 ± 0.053 in the experiment on SW480 [2]. The “TCF/Wnt firefly luciferase reporter signal” value in the experiment with DLD1 [3] turned out to be 0.865 ± 0.1; with SW480 [4], 1.08 ± 0.099.

For the compound `CC1(C)O[C@H]2[C@H](O)C[C@](O)(C(N)=O)C[C@H]2O1`, the figures for the cell viability in the experiment with DLD1 [1], in the experiment with HCT116 and in the experiment with SW480 [2] were 1.08 ± 0.035, 1.17 ± 0.15 and 1.09 ± 0.021, respectively. In addition, the “TCF/Wnt firefly luciferase reporter signal” value is 1.07 ± 0.15 with DLD1 [3] and 0.916 ± 0.055 with SW480 [4].

Turning to `COc1ccc(C(=O)CC(=O)O)c2c1C=CC(C)(C)O2`, the values for the cell viability with DLD1 [1], in the experiment with HCT116 and in the experiment with SW480 [2] were 1 ± 0.013, 0.978 ± 0.19 and 0.961 ± 0.098, respectively. Also, the “TCF/Wnt firefly luciferase reporter signal” value with DLD1 [3] came to 0.991 ± 0.056; in the experiment with SW480 [4] it was 0.859 ± 0.042.
